From PubChem
ClpP mod = qHTS Assay for Activators of ClpP | ATP-dependent Clp protease proteolytic subunit (Bacillus subtilis (strain 168)), P80244 | purified B. subtilis ClpP, FRET peptide cleavage, 20 min | Potency, µM (titrated, usually from 57.5 µM), for inactives: top-dose activity change, negative = active | actives 1.9% (n = 340,000); active means well fitted falling curve with a large enough effect; inconclusive means small, poorly fitted or top-dose-only effect; inactive means no such curve, though single readings can be large or run the other way; further: potency means the concentration at half of the fitted maximal effect; the source files actives as falling curves though it sought activators and does not explain the sign; nearly all actives have a fitted effect of over 65% in size
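Purified B. subtilis ClpP, 10 microg/mL final in Tris/HCl pH8 with KCl, BSA, glycerol and Tween-20, cleaved an Abz/nitrotyrosine-quenched decapeptide. Fluorescence (ex 320, em 430) was read at 0 and 20 min at room temperature. Delta was normalized to 5.8 microM ADEP and DMSO/no-enzyme controls.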
IL1B secr inh = blocks inflammasome-driven IL-1 beta release; THP-1 LPS/ATP IL-1B secretion, AlphaLISA, 16 h; hits give low values; activity change, % at 57.5 µM; actives 4.7% (n = 360,000); in the data active means activity change below about -50%; inconclusive means mostly about -30% to -49%; further: on the % scale 0 is the no-effect control and ±100 the full control effect
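Secreted IL-1B measured by AlphaLISA bead assay after 16 h compound exposure of THP-1 cells; compounds (final up to 57.5 uM) added 1 h before LPS (250 ng/mL) and ATP (1.25 mM) stimulation; lower signal means less secretion.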
D3 antag = D3 dopamine receptor (human) antagonism. P35462. D3R cells, DiscoveRx beta-arrestin luminescence, antagonist mode; hits give low values. max response, negative = inhibition, %. actives 2.5% (n = 360,000). AID 652054; in the data active means max response below about -50%; inconclusive means no clear call, values can overlap the other calls; further: on the % scale 0 is the no-effect control and ±100 the full control effect
Target sequence (P35462 whole entry, looked up): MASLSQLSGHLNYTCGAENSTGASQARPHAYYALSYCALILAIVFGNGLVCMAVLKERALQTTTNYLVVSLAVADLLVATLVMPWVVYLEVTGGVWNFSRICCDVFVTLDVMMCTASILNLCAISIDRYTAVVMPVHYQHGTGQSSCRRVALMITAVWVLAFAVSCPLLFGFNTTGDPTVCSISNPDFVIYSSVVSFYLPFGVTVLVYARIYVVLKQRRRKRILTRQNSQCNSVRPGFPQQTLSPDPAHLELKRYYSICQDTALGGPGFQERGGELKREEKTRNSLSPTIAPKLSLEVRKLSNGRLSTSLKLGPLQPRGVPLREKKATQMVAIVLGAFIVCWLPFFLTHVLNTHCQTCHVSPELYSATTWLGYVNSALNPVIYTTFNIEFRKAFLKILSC
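Cells expressing the human receptor were seeded at 1500 cells/well, incubated overnight at 37 degrees C in 5% CO2, then exposed to library compounds with dopamine controls for 90 minutes at 37 degrees C before luminescent detection.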
D3 ag = activates the human D3 dopamine receptor; D3R DiscoveRx beta-arrestin cells, luminescence, 90 min; actives 0.58% (n = 410,000); max activation, %; P35462; AID 652048; in the data active means max activation above about 30%; further: 0% is about no effect
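Agonist-mode cell screen: cells plated at 1500/well and incubated overnight at 37 °C, then exposed to library compounds for 90 min at 37 °C. Detection reagent was added for 30–60 min at room temperature, and luminescence was read.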
TDP1 cell CPT = DT40-hTDP1 cell growth loss with CPT. chicken DT40 Tdp1-/-;hTDP1 cells + 20 nM CPT, ATP luminescence, 48 h. Potency, µM (doses to about 46.2 µM), without a hit: at the top dose activity change, negative = growth inhibition, hits mostly inhibitors. actives 12% (n = 420,000). AID 686979; further: potency means the concentration at half of the fitted maximal effect; on the % scale 0 is the no-effect control and ±100 the full control effect; nearly all actives have a fitted effect of over 55% in size
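Chicken DT40 Tdp1-/- cells complemented with human TDP1, 400 cells/well, exposed to compounds plus 20 nM camptothecin for at least 48 h at 37 C; viability read as ATP content by CellTiter-Glo luminescence.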
TDP1 cell noCPT = qHTS for Inhibitors of human tyrosyl-DNA phosphodiesterase 1 (TDP1): qHTS in cells in absence of CPT | DT40 Tdp1-/- hTDP1 cells, no CPT, ATP luminescence, 48 h | Potency, µM (doses to about 46.2 µM), for inactives: at the highest dose activity change, negative = growth inhibition, usual class: inhibitors | actives 15% (n = 420,000) | AID 686978, 2013; further: potency means the concentration at half of the fitted maximal effect; on the % scale 0 is the no-effect control and ±100 the full control effect; nearly all actives have a fitted effect of over 55% in size
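Compound effects on proliferation are scored in DT40 Tdp1-/-;hTDP1 cells in the absence of CPT. ATP levels (CellTiter-Glo luminescence) are recorded after a ≥48 hr, 37 °C incubation.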
Starred values were filed as active, the others as inactive; ? = inconclusive; · = no result shown; ! = a repeat was not active; [ ] = remark or other dose. Sampled rows, rich in hits. Any-hit rate of the full collection: about 21%. Unless noted, the call rests on the fitted dose curve; in most records, active means well fitted inhibition curve with a large enough effect; inconclusive means small, poorly fitted or top-dose-only effect; inactive means flat fitted curve, though single readings scatter.

SMILES	ClpP mod	IL1B secr inh	D3 antag	D3 ag	TDP1 cell CPT	TDP1 cell noCPT
COc1ccc(-c2[nH]n(-c3ccc([N+](=O)[O-])cc3)c(=O)c2C=NCc2ccc(F)cc2)cc1	-1%	0	-8	-4	-26%	?
FC(F)Oc1ccc(-c2csc(=Nc3cccnc3)n2CC2CCCO2)cc1 (configuration not stated)	2%	-3	43	17	15µM*	13µM*
CC(=O)NC(Cc1cccc(C)c1)C(=O)NC1CCN(C(=O)NCc2ccccc2)CC1 (configuration not stated)	·	11	4	5	5%	-18%
O=C(NCCN1C(=O)S/C(=C\c2ccc(Cl)cc2)C1=O)C1=COCCO1	2%	7	-22	-15	-24%	-20%
CCC(=O)NC(=S)NNC(=O)c1ccc(OC)cc1	-2%	56	-19	7	29µM*	22µM*
CC(=O)c1ccccc1NC(=O)COc1ccc(N(C)S(=O)(=O)c2ccc(C)c(C)c2)cc1	-20%	47	10	7	21µM*	12µM*
C[C@@]12C(=O)Nc3ccc(Br)cc3C(=O)N1[C@H]1c3cc(Br)ccc3OC[C@@H]1[C@@H]2c1ccccc1	-3%	-20	-7	-9	18µM*	15µM*
CCOC(=O)C(=O)N(C)c1c(CC)nc2c(OCc3cc(Cl)cc(Cl)c3)cccn12	-3%	-14	-28	-6	18µM*	21µM*
COCCn1c(SCC(=O)Nc2ccc(NC(C)=O)cc2)nc2ccccc2c1=O	2%	39	-16	-8	-21%	?
CCCCN(CCCC)CCNC(=O)c1cc(-c2cccnc2)nc2ccc(S(=O)(=O)N3CCC(C)CC3)cc12	1%	·	·	2	3.7µM*	-2%
CCCCCCCCN1C(=O)[C@H](CC(=O)N2CCC(c3ccccc3)CC2)C[C@@]2(C(=O)OC)CC(C)(C)CC=C12	-1%	-16	-11	6	?	16µM*
Cc1ccc(-n2c(SCC(=O)N/N=C/c3ccc(C)s3)nnc2-c2ccccc2)cc1	2%	-57*	-3	5	?	?
CCOc1ccc(S(=O)(=O)N2CCN(Cc3ccccc3)CC2)c2cccnc12	3%	?	5	-1	-27%	-21%
COc1cccc(CN(C)C(=O)c2cccc(OC3CCN(C4CCCC4)CC3)c2)c1	0%	-6	6	-6	?	?
COc1ccc(C(CNC(=O)COc2cc(C)ccc2Cl)N2CCCCC2)cc1 (configuration not stated)	·	41	-59*	-28	?	?
COc1cccc(NC(=O)COc2cc(O)c3c(c2)OC(C)(C)CC3=O)c1	0%	-7	23	6	?	?
O=C(CCNc1ccc(F)c(Cl)c1)c1ccco1	-2%	-101*	-19	-1	3.7µM*	6.5µM*
Cc1ccc(NC(=O)C2(C)CCN2C(=O)Cc2ccccc2)cc1C (configuration not stated)	1%	9	-11	-4	?	16µM*
COc1ccc(/C=C/C(=O)O)cc1S(=O)(=O)NCc1ccccc1	-4%	-8	-17	36*	-10%	-6%
O=C(NC(c1ccc(F)cc1)c1ccc2ccccc2n1)C1CCN(CCOc2ccc(Cl)cc2Cl)CC1 (configuration not stated)	-16%	?	0	-11	16µM*	?
CC(O)CNc1nc2sc3c(c2c(=O)n1CCc1ccccc1)CCCCC3 (configuration not stated)	·	-82*	7	-7	23µM*	16µM*
CCC(C(=O)Nc1cc(F)ccc1F)n1nc(C)c2c(C)n(-c3ccc(C)cc3)nc2c1=O (configuration not stated)	-1%	-9	31	59*!	15µM*	16µM*
c1ccc(N2CCN(CC3CCCCC3)CC2)cc1	1%	-6	-75*	8	-16%	3%
COc1ccc(OC)c(CN2CCOc3ccc(C(O)c4cccnc4)cc3C2)c1 (configuration not stated)	·	·	·	·	10%[9.04 µM]	-29%
COc1cc(CNC(=O)Nc2nc(C(N)Cc3ccc(Cl)cc3)cs2)cc(OC)c1OC (configuration not stated)	0%	-74*	7	2	?	18µM*
Cc1ccccc1C(=O)OCC(=O)Nc1cccc(S(=O)(=O)NC2=NCCC2)c1	-2%	-12	-5	1	2%	19%
Cc1onc(-c2ccccc2Cl)c1C(=O)NCc1nc(-c2ccc(C(F)(F)F)cc2)no1	·	-76*	5	-2	?	15µM*
